Rows were chosen to be rich in hits. Some 18% of all compounds tested hit in one or more screens of this group.
TGFb inhibitor: blocks TGF-b signaling; HepG2 CAGA-GFP TGF-b/SMAD3 reporter, GFP fluorescence, 18 h; TGF-beta stimulated, 500 pg/mL final; Potency, µM (highest dose often 46.1 µM), without a hit: at the highest dose activity, negative = inhibition, usual class: inhibitors; actives 1.2% (n = 410,000); AID 588855; note: potency is the fitted concentration of half-maximal effect; % is set by controls: 0 for no effect and ±100 for the full control effect; nearly all actives have a fitted effect of over 65% in size
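Smad-responsive CAGA-GFP expression was quantified in HEPG2 cells exposed to compounds and 500 pg/mL final TGF-beta for 18 h at 37 degrees C; unstimulated wells defined full inhibition.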
IL1B secr inh: inhibitors of inflammasome signaling (IL-1 beta secretion) | THP-1 LPS/ATP IL-1B secretion, AlphaLISA, 16 h; hits give low values | activity change, % at 57.5 µM | actives 4.7% (n = 360,000) | AID 743279; in the data active = activity change below about -50%; inconclusive = mostly about -30% to -49%; note: % is set by controls: 0 for no effect and ±100 for the full control effect
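THP-1 cells pretreated 1 hr with compounds (up to 57.5 uM final), then stimulated with LPS (250 ng/mL final) plus ATP (1.25 mM final); secreted IL-1B measured by AlphaLISA after 16 hr, decreased signal indicating inhibition.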
TDP1 inh: blocks human tyrosyl-DNA phosphodiesterase 1; Q9NUW8; Potency, µM (doses to about 130 µM), without a hit: top-dose activity change, negative = inhibition, actives largely listed as inhibitors; actives 0.28% (n = 350,000); recombinant TDP1, AlphaScreen DNA substrate cleavage; note: potency is the fitted concentration of half-maximal effect; % is set by controls: 0 for no effect and ±100 for the full control effect; nearly all actives have a fitted effect of over 40% in size
Target sequence (Q9NUW8 whole entry, looked up): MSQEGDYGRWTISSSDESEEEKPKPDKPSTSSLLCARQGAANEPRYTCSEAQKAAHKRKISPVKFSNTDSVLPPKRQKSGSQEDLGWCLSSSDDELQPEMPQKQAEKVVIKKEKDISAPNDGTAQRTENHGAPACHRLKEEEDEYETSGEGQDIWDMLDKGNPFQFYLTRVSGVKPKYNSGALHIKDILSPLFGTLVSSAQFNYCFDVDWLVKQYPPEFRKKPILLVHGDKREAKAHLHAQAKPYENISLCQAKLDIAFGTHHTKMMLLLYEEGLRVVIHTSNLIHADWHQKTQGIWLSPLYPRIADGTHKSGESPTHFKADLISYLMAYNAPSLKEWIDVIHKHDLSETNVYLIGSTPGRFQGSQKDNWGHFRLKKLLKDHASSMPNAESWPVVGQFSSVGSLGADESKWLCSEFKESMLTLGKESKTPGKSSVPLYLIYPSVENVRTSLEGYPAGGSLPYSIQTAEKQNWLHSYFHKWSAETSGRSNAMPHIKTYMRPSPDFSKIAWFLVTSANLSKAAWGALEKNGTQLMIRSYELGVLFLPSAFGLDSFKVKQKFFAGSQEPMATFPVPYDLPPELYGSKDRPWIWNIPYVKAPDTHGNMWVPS
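Here, a 5' biotin and 3' phosphotyrosine-FITC DNA oligonucleotide reports Tdp1 activity: intact substrate bridges AlphaScreen beads, while cleavage leaves a 3' phosphate and drops signal. All incubations at room temperature.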
HepG2 viability: counter-screen for TGF-b inhibitors: cytotoxicity in HepG2 cells | Potency, µM (doses to about 46.1 µM), inactives show top-dose activity change, negative = cytotoxicity, hits mostly cytotoxic | HepG2 CAGA-GFP viability, ATP luminescence, 18 h | actives 0.76% (n = 410,000); note: potency is the fitted concentration of half-maximal effect
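HepG2 CAGA-GFP cells (1000/well, DMEM with 1% FBS) received compound, then TGF-beta at 500 pg/mL final, and were incubated 18 hours at 37 degrees C. Viability was read by CellTiter-Glo luminescence. Media-only wells were set as complete cell-killing and DMSO as no toxicity.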
DT40 TDP1 CPT: DT40-hTDP1 cell growth loss with CPT; chicken DT40 Tdp1-/-;hTDP1 cells + 20 nM CPT, ATP luminescence, 48 h; Potency, µM (doses to about 46.2 µM), for inactives: at the top dose activity change, negative = growth inhibition, most hits filed as inhibitors; actives 12% (n = 420,000); note: potency is the fitted concentration of half-maximal effect; % is set by controls: 0 for no effect and ±100 for the full control effect; nearly all actives have a fitted effect of over 55% in size
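Chicken DT40 Tdp1-/- cells stably complemented with human TDP1 were seeded at 400 cells/well in medium containing 20 nM camptothecin, exposed to pin-transferred compounds, and grown at 37 °C for at least 48 hr. Viability was read as ATP luminescence.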
TDP1 cell noCPT: qHTS for Inhibitors of human tyrosyl-DNA phosphodiesterase 1 (TDP1): qHTS in cells in absence of CPT. DT40 Tdp1-/- hTDP1 cells, no CPT, ATP luminescence, 48 h. Potency, µM (top dose mostly 46.2 µM), without a hit: top-dose activity change, negative = growth inhibition, usual class: inhibitors. actives 15% (n = 420,000). AID 686978, 2013; note: potency is the fitted concentration of half-maximal effect; % is set by controls: 0 for no effect and ±100 for the full control effect; nearly all actives have a fitted effect of over 55% in size
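Luminescent ATP content (CellTiter-Glo) served as the growth readout. Knockout chicken DT40 cells expressing human TDP1 were exposed to compounds without camptothecin for a minimum 48 hr at 37 °C.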
* marks the source's active call; other numbers are inactive results; ? = inconclusive; . = not tested or not shown; ! = a repeat was not active; [ ] = dose if it differs, or a comment. Unless noted, calls come from the whole dose curve; as a rule, active = well fitted curve in the direction sought with a large enough effect; inconclusive = small, poorly fitted or top-dose-only effect, or another doubt; inactive = no such curve, though single readings can be large; an effect the other way counts as inactive or inconclusive.

SMILES | TGFb inhibitor | IL1B secr inh | TDP1 inh | HepG2 viability | DT40 TDP1 CPT | TDP1 cell noCPT
C=CCn1c(SCC(=O)NCCOC)nnc1-c1cc2c(s1)CCC(CC)C2 (stereo not drawn) | 14% | -19 | 0% | -3% | ? | 18µM*
CCN1CCN(C(CNS(=O)(=O)c2ccc(Cl)cc2)c2cccnc2)CC1 (stereo not drawn) | 6% | -7 | 4% | 0% | 0% | -13%
COc1ccc(OCCNC(=O)/C=C/c2ccccc2)cc1 | -9% | 76 | 3% | -14% | 1% | -6%
Cc1cccc(N2CC(C(=O)Nc3cccc(S(=O)(=O)N4CCCCC4)c3)CC2=O)c1C (stereo not drawn) | ? | -51* | 1% | -5% | 18µM* | ?
CCc1ccc(N2CC(C(=O)Nc3ccc(S(=O)(=O)N4CCOCC4)cc3)CC2=O)cc1 (stereo not drawn) | 1% | -61* | . | -7% | ? | ?
COc1ccc(NC(=O)N2CCCC(c3nc(-c4ccc(OC)cc4)no3)C2)cc1 (stereo not drawn) | -9% | -54* | 2% | -4% | ? | ?
COc1cc(OC)c(/C=C/c2nc3ccccc3o2)c(OC)c1 | -8% | . | . | -37% | ? | ?
C/C(=N\Nc1nc(C)cc(-c2ccccc2)n1)c1ccccc1 | -18% | 3 | . | -64% | ? | ?
O=S(=O)(c1ccc(F)cc1F)N1CCN(c2nc(-c3cccs3)nc3ccccc23)CC1 | . | . | 1% | . | ? | ?
C=C1C[C@@]23CCC4[C@@](C)(CCC[C@@]4(C)C(=O)OC)C2CC[C@]1(OC(C)=O)C3 (stereo partly drawn) | ? | 24 | -2% | -13% | 18µM* | ?
COc1ccc(-c2ccnc(-n3ncc(C(=O)NCc4ccon4)c3C3CC3)n2)cc1F | . | . | . | . | ? | 23µM*
OC1c2ccccc2-c2nc3ccccc3cc21 (stereo not drawn) | . | . | 1% | . | . | .
COCCNC(=O)CN1C(=O)NC2(CCCc3ccccc32)C1=O (stereo not drawn) | 16% | -1 | . | -1% | 1% | -3%
Cc1cccc(CSCC(=O)N2CCN(S(=O)(=O)c3ccccc3C#N)CC2)c1 | 6% | 7 | . | 3% | -20% | ?
O=C(Cc1ccccc1)Nc1cccc(-c2nnc(-c3ccco3)o2)c1 | -2% | -23 | -2% | 2% | ? | 15µM*
CCN(CC)/C(Sc1ccccc1)=C(/C(Cl)=C(Cl)Cl)[N+](=O)[O-] | -1% | -7 | 7% | -2% | 21µM* | ?
Cc1nc2ccccc2n1Cc1ccc(Cl)cc1 | -15% | -14 | -1% | -7% | 10µM*! | 7.3µM*
CC(C)(C)c1ccc(S(=O)(=O)NCCc2ccncc2)cc1 | -2% | -29 | 0% | -4% | ? | 16µM*
CC(=O)c1ccc(NS(=O)(=O)c2ccc(CC(C)C)cc2)cc1 | 16µM* | 10 | 0% | -92% | ? | ?
CCN1C(=O)[C@H]2[C@@H](c3ccc(-c4cccc(Cl)c4)cc3)N[C@@](C)(C(=O)OC)[C@H]2C1=O | 1% | -5 | -4% | -12% | 16µM* | 13µM*
COC(=O)CNc1nc(-c2ccccc2F)nc2ccccc12 | -3% | -19 | 3% | -29% | -28% | ?
CCOc1ccc2c(c1)c(=O)c(C(=O)c1ccccc1)cn2Cc1ccccc1F | ? | . | 3% | -26% | ? | 21µM*
COC(=O)c1ccc(C(NC(=O)OCc2ccccc2)/C(=C/[C@@H](C)C(=O)NCc2nc3ccccc3s2)c2cccnc2)cc1 (stereo partly drawn) | . | . | 11% | . | . | .
O=C(N/N=C/c1ccc(Br)cc1)c1ccccc1-n1cccc1 | 2% | 32 | 8% | -1% | ? | 16µM*
COc1ccccc1CN(Cc1nc2ccccc2c(=O)[nH]1)C(=O)Nc1ccccc1 | 2% | -6 | 3% | -25% | 3.5µM* | 3.5µM*
SMILES | TGFb inhibitor | IL1B secr inh | TDP1 inh | HepG2 viability | DT40 TDP1 CPT | TDP1 cell noCPT
Nn1cnnc1SCC(=O)Nc1ccc2c(c1)OCO2 | 2% | 10 | 5% | 1% | 7% | 2%
CN1c2cc3c(cc2N=C(c2ccc(C(=O)O)cc2)c2ccccc21)C(C)(C)CCC3(C)C | . | . | 17% | . | . | .
O=C(Cc1cccc(NC(=O)C2CCCN(C(=O)C3CCCC3)C2)c1)Nc1ccc(C(=O)N2CCOCC2)cc1 (stereo not drawn) | -28% | -25 | . | -21% | 16µM* | ?
CCOC(=O)c1c(C)[nH]c(C(=O)OCC(=O)N(CC(C)C)c2c(N)n(Cc3ccccc3)c(=O)[nH]c2=O)c1C | 2% | -7 | . | -16% | ? | ?
CC(C)(CN1CCCN(CC(C)(C)C(=O)O)C1=O)C(=O)O | -2% | -9 | . | 1% | -10% | -6%
COc1cccc(-c2nc(-c3ccccc3)nc(N3CCN(C)CC3)c2C#N)c1 | -21% | -61* | 5% | -49% | ? | ?
Cc1cc[n+](CC(=O)c2ccc(F)cc2)c2ccccc12 | 21% | . | . | -5% | ? | ?
COc1ccc(-c2nn3c(-c4ccccc4)nnc3s2)cc1 | ? | -55* | 2% | -29% | ? | ?
CC(=O)Nc1ccccc1OCC(=O)NCCc1ccc(Cl)cc1Cl | -10% | 8 | -3% | -7% | ? | ?
COc1cccc(C(=O)NCC(=O)OCC(=O)Nc2ncc(Cl)cc2Cl)c1 | 40% | -2 | -13% | 10µM* | -1% | -7%
COc1cc(-c2cc(C(=O)Nc3nc4ccccc4s3)c3ccccc3n2)cc(OC)c1OC | 0% | -12 | 3% | -13% | 7.3µM* | 6.5µM*
Cc1ccc(OCc2cc(C(=O)NCCn3cccn3)no2)cc1C | 29% | 27 | 3% | 1% | ? | -8%
CCNC(=S)N/N=C/c1cn(Cc2ccccc2F)c2ccccc12 | -13% | -19 | -5% | -14% | 6.5µM* | 5.8µM*

Assay outcomes (PubChem BioAssay)
